The source of these data is the supplement of paper PMC8728848.

About 410 targets per protein were measured; listed, in parts, are those with the strongest signals and a random draw of the rest.

Test in all cases: glycan array binding signal (z-score within array); higher = stronger binding
Details in all cases: glycan notation: IUPAC condensed, linker removed

The target in assay [1] is Fuc(a1-2)Gal(b1-3)GalNAc(b1-4)[Neu5Ac(a2-3)]Gal(b1-4)Glc. The procedure, abridged: (§1)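 Glycan array data came from 3228 arrays in the Consortium for Functional Glycomics database, and only arrays with an available protein sequence were kept. Glycan names were put into IUPAC-condensed notation, and columns mapping to the same glycan were averaged. The binding signal is a within-array Z-score, averaged across arrays of one protein sequence run at different concentrations or buffers and across linkers. A negative Z-score can be read as non-binding.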

A further assay addresses Fuc(a1-2)Gal(b1-4)GlcNAc. The procedure, abridged: as §1
Assay [2] concerns the target Fuc(a1-2)[Gal(a1-4)]Gal(b1-4)GlcNAc. The essentials: as §1
In assay [3] the target is Fuc(a1-3)[Gal(b1-4)]GlcNAc(b1-4)Gal(b1-4)[Fuc(a1-3)]GlcNAc. The procedure, abridged: as §1
For assay [4], the target named is Fuc(a1-3)[Gal3S(b1-4)]GlcNAc. The essentials:
as §1

A further assay has as its target Fuc(a1-4)GlcNAc. The essentials:
as §1

The target in assay [5] is Gal(b1-3)GlcNAc(b1-3)Gal(b1-4)GlcNAc. The essentials: as §1
The target of assay [6] is Gal3S(b1-3)[Fuc(a1-4)]GlcNAc. The essentials: as §1
The target in another assay is Gal3S6S(b1-4)GlcNAc. The essentials: as §1
The next assay addresses Gal4S6S(b1-4)GlcNAc. The procedure, abridged: as §1
For assay [7], the target named is GlcNAc(a1-3)Gal(b1-4)GlcNAc. The procedure, abridged:
as §1

Assay [8] concerns the target GlcNAc(a1-6)Gal(b1-4)GlcNAc. The essentials:
as §1

A further assay concerns the target GlcNAc(b1-3)Gal. The essentials:
as §1

Assay [9] concerns the target GlcNAc(b1-3)Gal(b1-3)GalNAc. The procedure, abridged:
as §1

The next assay has as its target GlcNAc(b1-3)Gal(b1-4)Glc. The procedure, abridged:
as §1

Assay [10] has as its target GlcNAc(b1-3)[GlcNAc(b1-6)]Gal(b1-4)GlcNAc. The essentials:
as §1

For assay [11], the target named is GlcNAc(b1-3)[GlcNAc(b1-6)]GlcNAc(b1-4)GlcNAc. The procedure, abridged: as §1
The target in assay [12] is Man(a1-2)Man(a1-3)[Man(a1-6)]Man(a1-6)[Man(a1-2)Man(a1-3)]Man(b1-4)GlcNAc(b1-4)GlcNAc. The procedure, abridged:
as §1

Assay [13] deals with Neu5Ac(a2-3)Gal(b1-4)[Fuc(a1-3)]GlcNAc(b1-3)Gal(b1-4)GlcNAc. The essentials:
as §1

For assay [14], the target named is Neu5Gc(a2-3)Gal(b1-3)[Fuc(a1-4)]GlcNAc. The procedure, abridged:
as §1

Assay [15] has as its target Neu5Gc(a2-3)Gal(b1-4)GlcNAc. The essentials:
as §1

B1: F17fG (Escherichia coli), Q9RH91 (protein)
chain: MTNFYKVFLAVFILVCCNISHAAVSFIGSTENDVGPSQGSYSSTHAMDNLPFVYNTGHNIGYQNANVWRISGGFCVGLDGKVDLPVVGSLDGQSIYGLTEEVGLLIWMGDTNYSRGTAMSGNSWENVFSGWCVGNYVSTQGLSVHVRPVILKRNSSAQYSVQKTSIGSIRMRPYNGSSAGSVQTTVNFSLNPFTLNDTVTSCRLLTPSAVNVSLAAISAGQLPSSGDEVVAGTTSLKLQCDAGVTVWATLTDATTPSNRSDILTLTGASTATGVGLRIYKNTDSTPLKFGPDSPVKGNENQWQLSTGTETSPSVRLYVKYVNTGEGINPGTVNGISTFTFSYQ
B1: the “glycan array binding signal (z-score)” value was -0.197 in assay [1]; -0.322 with Fuc(a1-2)Gal(b1-4)GlcNAc; -0.127 in assay [2]; -0.238 in assay [3]; -0.234 in [4]; -0.38 with Fuc(a1-4)GlcNAc. The “glycan array binding signal (z-score)” value is -0.3 in assay [5]; -0.253 in assay [6]; 0.156 in the assay with Gal3S6S(b1-4)GlcNAc; 0.026 with Gal4S6S(b1-4)GlcNAc; -0.323 in assay [7]; -0.364 in [8]. In addition, the “glycan array binding signal (z-score)” value was 5.09 in the assay with GlcNAc(b1-3)Gal; 5.89 in [9]; 4.83 with GlcNAc(b1-3)Gal(b1-4)Glc; 6.97 in assay [10]; 0.169 in assay [11]; -0.263 in assay [12]. Also, the “glycan array binding signal (z-score)” value was -0.23 in [13], -0.305 in assay [14] and -0.278 in assay [15].
